# Most compounds without a hit are left out; they make up all but 27% or so of the library.
# CYP2C9 activ – activators of human CYP2C9; P11712; recombinant CYP2C9, luciferin-H conversion, luminescence; stronger effect = higher value; factor 1 = untreated enzyme, 0 = blocked; activation factor at 5 µM; 96,000 tested, 1.4% active;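 active = activation factor of 2 or more for CYP2C9 at a 5 µM dose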;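 also: 0 = sulfaphenazole-blocked wells and 1 = vehicle-only wells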
# Target sequence (P11712 whole entry, looked up): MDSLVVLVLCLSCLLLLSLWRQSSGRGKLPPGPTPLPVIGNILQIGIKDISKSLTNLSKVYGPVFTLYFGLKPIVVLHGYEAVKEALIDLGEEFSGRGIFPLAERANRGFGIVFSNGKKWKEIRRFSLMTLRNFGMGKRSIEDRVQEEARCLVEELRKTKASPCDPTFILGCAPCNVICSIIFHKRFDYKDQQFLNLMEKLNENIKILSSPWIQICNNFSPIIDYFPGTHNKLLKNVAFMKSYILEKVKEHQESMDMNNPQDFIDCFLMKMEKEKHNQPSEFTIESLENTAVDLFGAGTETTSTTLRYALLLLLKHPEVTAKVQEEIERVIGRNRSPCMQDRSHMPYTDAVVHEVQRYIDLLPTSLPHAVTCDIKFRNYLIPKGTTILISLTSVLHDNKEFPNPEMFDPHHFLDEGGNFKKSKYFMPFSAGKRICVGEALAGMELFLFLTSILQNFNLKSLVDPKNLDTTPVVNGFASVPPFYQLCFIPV
# CYP2C9 inhib – inhibitors of human CYP2C9 | P11712 | CYP2C9 Supersomes, luciferin-H conversion, luminescence | inhibition, % at 5 µM | 96,000 tested, 20% active;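 active = blocking of liver enzyme CYP2C9 beyond about 50% at 5 µM, limit read from the data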
# CYP2C19 inhib – inhibitors of human CYP2C19. P33261. CYP2C19 Supersomes, luciferin-H EGE luminescence, 30 min. inhibition, % at 5 µM. 96,000 tested, 21% active. AID 778;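 active = CYP2C19 inhibition above a set limit at 5 µM in the primary screen, cut at about 50% in these data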;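 also: plate controls were negative control wells for no effect and 2.5 mM tranylcypromine positive control for full effect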
# EphB4 antag – antagonists of human EphB4-ephrin-B2 interaction; P54760; 97,000 tested, 0.15% active; inhibition, % at 7 µM; EphB4 LBD / TNYL-RAW-Alexa532 peptide, fluorescence polarization; AID 720;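 active = inhibition above the screen-wide mean inhibition plus 3 SD, cut at about 15% in these data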;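 also: 0% = DMSO wells and 100% = excess unlabeled TNYL-RAW peptide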
# CYP2C19 activ – cytochrome P450 2C19 (human) activation; 96,000 tested, under 10 active; P33261; recombinant CYP2C19, luciferin-H EGE luminescence; stronger effect = higher value; 0 = fully inhibited enzyme, 1 = untreated enzyme; AID 1025; activation factor at 5 µM;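 active = activation factor of at least 2 at 5 µM in the primary screen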;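 also: 0 = wells with 2.5 mM tranylcypromine and 1 = vehicle-only wells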
# Numbers without * were called inactive; x = not tested or not shown.
SMILES,CYP2C9 activ,CYP2C9 inhib,CYP2C19 inhib,EphB4 antag,CYP2C19 activ
CCc1ccccc1NS(=O)(=O)c1ccc2[nH]cc(C(=O)NCc3ccco3)c(=O)c2c1,x,x,x,2,x
O=C(CSCC(=O)c1ccccc1)Nc1ccccc1Cl,1,1,68*,1,0.3
CCCCn1c(SCC(=O)Nc2ccc(OC)cc2)nc2ccc(N3CCOCC3)cc2c1=O,0,100*,84*,-5,0.2
Nc1cc(=O)[nH]c(SCC(=O)Nc2cccc(Cl)c2)n1,1,-1,-3,2,1
CSc1nsc(SCC(=O)Nc2ccc3c(c2)OCCO3)n1,0.2,82*,88*,2,0.1
CCCn1c(O)c(CN2CCCCC2)c(C)c(C#N)c1=O,0.4,63*,-8,4,1.1
CCCCC(=O)Nc1ccc(NC(=O)CC)cc1OC,0.6,40,10,-5,0.9
Oc1ccc(Br)cc1-c1cc(-c2ccco2)[nH]n1,0.8,23,15,-2,0.8
COc1cccc2cc(C(=O)N3CCc4ccccc4C3)c(=O)oc12,2*,-97,27,x,0.7
CN(C)c1ccc(NC(=O)COC(=O)CCC(=O)c2ccc(F)cc2)cc1,0.2,81*,90*,-3,0.1
COc1cc(C)c(CNC2CCCCC2)cc1C,1,-3,12,-7,0.9
Cc1scc(C(=O)N/N=C/c2ccc(OC(C)C)cc2)c1C,0.8,23,34,-1,0.7
CC1(C)C2([N+](=O)[O-])CN3CC1([N+](=O)[O-])CN(C2)C3c1ccccc1 (stereo not drawn),1,-2,34,-6,0.7
Cc1cc(NC(=O)COc2ccc(Cl)cc2Cl)n(-c2ccccc2)n1,0.7,34,71*,6,0.3
O=C(C1CCN(S(=O)(=O)c2cccnc2)CC1)N1CCN(c2ccccc2Cl)CC1,1.2,-19,-16,-1,1.2
Cc1ccc(S(=O)(=O)c2c(C)cc(C)nc2Oc2cccc(C(F)(F)F)c2)cc1,0.5,46,59*,2,0.4
O=C(COc1ccc(/C=N/NS(=O)(=O)c2ccccc2)cc1)Nc1ccccc1,0.3,68*,29,-5,0.7
O=C(Nc1cccnc1)C1(c2ccccc2)CCCC1,0.5,45,52*,-2,0.5
COC(=O)c1nnn(-c2nonc2N)c1CSc1ccccn1,0.8,23,80*,x,0.2
Cc1cccc(C)c1NC(=O)C(c1ccccc1)N1CCC1=O (stereo not drawn),1.1,-14,-5,-2,1.1
Cn1c(SCC(=O)N2CCN(S(=O)(=O)c3ccc(Cl)cc3)CC2)nc2ccccc21,2*,-103,58*,3,0.4
COC(=O)c1ccc(Cn2nnc3ccccc3c2=O)o1,0.9,15,17,1,0.8
Cc1ccc(Sc2c(C)[nH]n(C(C)(C)C)c2=O)cc1,0.1,87*,88*,-5,0.1
CCc1nc(SCC(=O)NCc2ccco2)c2c(=O)n(C)c(=O)n(C)c2n1,0.9,12,1,1,1
COc1ccc(NC(=O)CN2CCN(c3ccc(F)cc3)CC2)cc1Cl,0.8,17,5,-5,0.9
SMILES,CYP2C9 activ,CYP2C9 inhib,CYP2C19 inhib,EphB4 antag,CYP2C19 activ
O=C(O)/C=C\C(=O)Nc1ccccc1C(=O)N1CCN(c2ccc(Cl)cc2)CC1,0.4,58*,34,6,0.7
CC(=NCc1ccco1)c1c(O)n(C2CCCCC2)c(=O)[nH]c1=O,0.4,55*,97*,3,0
CC1CC(=S)Nc2ccccc2S1 (stereo not drawn),x,x,x,-1,x
CCCn1cc(S(=O)(=O)CC(=O)N2CCc3ccccc32)c2ccccc21,0.2,79*,87*,x,0.1
Cc1cc(S(=O)(=O)Nc2c(C(=O)O)[nH]c3ccccc23)ccc1F,0.2,79*,92*,0,0.1
COc1ccccc1C(=O)NC(=S)N1CCCc2ccccc21,1.6,-55,49,-2,0.5
O=C1c2ccccc2C(=O)c2c1cccc2N1CCOCC1,0.5,50,47,2,0.5
CCCCn1nnnc1SCC(=O)Nc1ccc2c(c1)OCCO2,0.4,59*,67*,0,0.3

# High-throughput results as filed in PubChem BioAssay.
